Hits are enriched below; roughly 7.4% of the tested compounds scored in any of these assays.
SNCA expr inhib – inhibitors of alpha-synuclein (SNCA) gene expression | HEK-293 SNCA-luciferase knock-in, luminescence, 24 h | 140,000 tested, 0.17% active | Potency, µM (highest dose often 57.2 µM), without a hit: top-dose activity change, negative = inhibition, usual class: inhibitors;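 further: plate controls were DMSO cells for no effect and cell-free wells for full effect; nearly all actives have a fitted effect of over 45% in size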
HEK293 tox – HEK 293 cell cytotoxicity; Potency, µM (titrated, usually from 115 µM), for inactives: top-dose activity change, negative = cytotoxicity, hits mostly inhibitors; HEK 293 viability, ATP luminescence (CellTiter-Glo), 48-72 h; 94,000 tested, 6.6% active; AID 1345083; further: nearly all actives have a fitted effect of over 60% in size
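Pintool-delivered compounds were incubated with HEK 293 cells (250 cells/well) at 37 degree Celsius for 48 or 72 hr. ATP-dependent luminescence (CellTiter-Glo) then reported remaining viable cells.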
FLuc inh – blocks purified firefly luciferase enzyme activity; P08659; purified P. pyralis luciferase, luminescence, biochemical; Potency, µM (titrated, usually from 115 µM), actives largely listed as inhibitors; 76,000 tested, 2.5% active; further: nearly all actives have a fitted effect of over 65% in size
Target sequence (P08659 whole entry, looked up): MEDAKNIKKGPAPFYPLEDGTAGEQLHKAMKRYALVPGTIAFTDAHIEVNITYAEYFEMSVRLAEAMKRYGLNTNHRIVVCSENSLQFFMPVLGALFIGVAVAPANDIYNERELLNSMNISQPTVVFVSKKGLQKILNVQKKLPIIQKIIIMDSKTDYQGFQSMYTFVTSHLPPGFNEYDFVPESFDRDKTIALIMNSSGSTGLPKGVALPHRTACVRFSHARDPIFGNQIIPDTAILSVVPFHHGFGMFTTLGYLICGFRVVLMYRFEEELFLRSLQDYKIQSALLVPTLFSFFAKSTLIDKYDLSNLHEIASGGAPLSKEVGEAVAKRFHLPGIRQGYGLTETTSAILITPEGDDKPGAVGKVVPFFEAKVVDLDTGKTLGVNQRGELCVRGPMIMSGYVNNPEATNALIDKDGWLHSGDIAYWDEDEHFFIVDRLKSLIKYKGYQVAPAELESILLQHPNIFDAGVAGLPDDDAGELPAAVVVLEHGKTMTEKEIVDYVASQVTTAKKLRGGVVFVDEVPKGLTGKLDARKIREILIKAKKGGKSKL
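Biochemical qHTS: compound (6-point titration) added to 10uM D-luciferin plus 10uM ATP in Tris acetate pH 7.5 buffer with Mg, Tween-20 and BSA, then purified enzyme at 10nM; light output imaged.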
NPR1 antag – human Npr1 receptor antagonism; HEK293 hNpr1 GloSensor cGMP, ANP-stimulated luminescence; P16066; Potency, µM (titrated, usually from 46.3 µM), for the others: at the top dose activity change, negative = inhibition, most hits filed as inhibitors; 76,000 tested, 1.6% active; calls by dose curve; further: nearly all actives have a fitted effect of over 60% in size
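HEK293 cells stably expressing human Npr1 and cGMP GloSensor pGS-40F, loaded 2 h with 2% GloSensor reagent, given compound 30 min at room temperature. Luminescence read before and 20 min after 0.1 nM hNppA.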
SNCA viab count – counter-screen for SNCA expression inhibitors: cell viability. 150,000 tested, 0.12% active. Potency, µM (highest dose often 57.1 µM), for the others: at the highest dose activity change, negative = cytotoxicity, hits mostly cytotoxic. HEK-293-SNCA-luc viability, GF-AFC fluorescence, 24 h;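 further: 0% = DMSO-treated cells and -100% = medium-only wells without cells; nearly all actives have a fitted effect of over 30% in size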
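Cytotoxicity counterscreen: after 24 h compound treatment of genome-edited SNCA-luciferase HEK-293 cells, live-cell protease substrate GF-AFC read by fluorescence after 30 min; activity scaled between DMSO (0%) and medium-only (-100%), curves Hill-fitted.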
3T3 cytotox – kills NIH 3T3 cells; NIH 3T3 viability, CellTiter-Glo ATP luminescence, 48-72 h; Potency, µM (highest dose often 96.7 µM), without a hit: top-dose activity change, negative = cytotoxicity, usual class: inhibitors; 94,000 tested, 4.3% active; AID 1345082; further: nearly all actives have a fitted effect of over 55% in size
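First NIH 3T3 cells are plated at 400 cells/well; next compound is pinned in; then plates incubate 48 or 72 hr at 37 °C; finally CellTiter-Glo is added and luminescence read after 10 min.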
* = called active by the depositor; i = inactive; ? = inconclusive; . = not tested or not shown; [ ] = dose if it differs, or a comment. Unless noted, the call rests on the fitted dose curve; in most records, active means well fitted curve in the direction sought with a large enough effect; inconclusive means small, poorly fitted or top-dose-only effect, or another doubt; inactive means no such curve, though single readings can be large; an effect the other way counts as inactive or inconclusive. Unless noted, on the % scale 0 is the no-effect control and ±100 the full control effect; potency means the concentration at half of the fitted maximal effect.

SMILES	SNCA expr inhib	HEK293 tox	FLuc inh	NPR1 antag	SNCA viab count	3T3 cytotox
COc1ccc(CN[C@H]2[C@H](O)[C@H](O)C[C@@H]2c2ccc(C(F)(F)F)cc2)cc1	-16%[87.6 µM]	45µM*	i	-15%[70.6 µM]	-7%[87.6 µM]	28µM*
C=CCO[C@@H]1C[C@H]2C(=O)Nc3ccc(-c4ccc(F)cc4F)cc3C(=O)N2C1	-7%[87.6 µM]	?	i	-6%[70.6 µM]	?	50µM*
COc1ccc(Nc2ccnc(N3CCN(C(=O)NC(C)C)CC3)n2)cc1	-2%	?	.	.	-8%	?
O=C(c1nc2cccnc2n(Cc2ccccc2)c1=O)N1CCN(c2ncccn2)CC1	-13%	i	.	.	-15%	-18%
Cc1nn(-c2ccccc2)c2c1C(C(C)C)N(C1CCN(C(=O)N(C)C)CC1)C2=O (stereo unspecified)	.	45µM*	.	.	.	?
CN(C)c1cccc(C(=O)NC2CCN(c3cc(-c4ccccc4)[nH]n3)CC2)c1	79%	?	40µM*	-22%	-13%	?
O=C(c1cc(F)ccc1F)N1CCC(Cc2noc(C3CC3)n2)C1 (stereo unspecified)	7%	i	.	.	11%	-12%
O=C1Nc2ccccc2CC12CCN(Cc1ccc(OC(F)(F)F)cc1)C2 (stereo unspecified)	?	28µM*	i	?	-16%	?
Cc1ccc(Nc2ccnc(N3CCC(C(=O)NC4CC4)CC3)n2)cc1	33%[87.6 µM]	?	.	.	-5%[12.5 µM]	35µM*
O=C(NCc1ccccc1F)c1nc2sccn2c1-c1cccnc1	9%[87.6 µM]	i	.	.	-5%[87.6 µM]	?
O=C(Cn1c(=O)n(-c2ccc(Cl)cc2)c(=O)c2c3c(sc21)CCC3)c1ccc(F)cc1	20µM*	.	.	.	4%	.
COc1ccccc1-c1cccc(CN2CCC(NC(=O)NC(C)C)CC2)c1	-2%	?	.	.	1%	?
Cc1cccc2c1O[C@H]1[C@H](CO)CN(C(=O)CC(C)(C)C)[C@@H]21	.	?	.	.	.	-12%
Cc1ccsc1C(=O)N1CCC(n2cc(-c3nc(-c4ccccc4)no3)nn2)CC1	61%	40µM*	i	?	-2%	-28%
O=C(N[C@H]1CCN2C(=O)c3cc(-c4ccc(Cl)cc4)ccc3NC(=O)[C@H]12)c1cnccn1	-19%	79µM*	i	0%	-5%	?
O=C(NCc1ccccc1)c1ccc2nnc(-c3cccnc3)n2c1	25µM*	2%	.	.	-29%	-27%
COc1ccccc1Nc1ccnc(N2CCN([S+](=O)([O-])c3cccc(C(F)(F)F)c3)CC2)n1	?	?	.	.	-12%	?
CCN(CC)CCNC(=O)c1c(-c2ccccc2)cc(=O)n2c1CCC2	36%	-7%	.	.	-1%	-21%
CC(C)C[C@@H]1N[C@H](C(=O)NC(C)C)Cc2cn(Cc3nccn3C)c3cccc1c23	-25%[87.6 µM]	?	i	-13%[70.6 µM]	-5%[87.6 µM]	79µM*
CC1(COCC2CC2)COc2ccc(C(=O)NCc3ccccc3)cc2N1 (stereo unspecified)	-3%[87.6 µM]	?	i	-7%[70.6 µM]	-3%[87.6 µM]	?
CCc1nc(-c2ccc(OC3CCN(S(=O)(=O)Cc4ccccc4)C3)cc2)no1 (stereo unspecified)	44%	45µM*	?	?	-16%	?
Cc1csc(NC(=O)c2nc3c(o2)CCN(CCCc2ccccc2)CC3)n1	?	?	i	-7%[70.6 µM]	-10%[87.6 µM]	?
COc1ccc(-c2cc(N3CCC(NC(=O)c4ccncc4)C3)n[nH]2)cc1 (stereo unspecified)	22%	?	?	2%	-11%	-24%
CN1CCN(C(=O)C2CN(c3ccnc4ccnn34)C2)CC1	64%	-6%	.	.	7%	-27%
CCOc1nccn2c(-c3ccc(CN4CCN(C(C)=O)CC4)cc3)cnc12	-11%[87.6 µM]	-25%[172 µM]	?	0%[70.6 µM]	-2%[87.6 µM]	?
SMILES	SNCA expr inhib	HEK293 tox	FLuc inh	NPR1 antag	SNCA viab count	3T3 cytotox
CC1(c2ccccc2)N(Cc2ccccc2)C(=O)OC12CCN(Cc1cccnc1)CC2 (stereo unspecified)	-8%[87.6 µM]	?	i	-12%[70.6 µM]	-12%[87.6 µM]	100µM*
CCCS(=O)(=O)N1CCC(Oc2ccc(-c3noc(CC)n3)cc2)C1 (stereo unspecified)	115%	?	i	-3%	5%	-23%
COc1ccc(Cc2nc3c4cnn(-c5ccccc5Br)c4ncn3n2)cc1	18%	.	.	.	3%	.
CCN1C(=O)C2CC3(CCN(Cc4ccc(F)c(F)c4)CC3)CN2C1=O (stereo unspecified)	-10%	32µM*	i	-11%	-11%	?
Cc1noc(C)c1-c1cc2cc(CN(C)C)oc2c(NCCOc2ccccc2)n1	0%[87.6 µM]	?	i	-21%[70.6 µM]	?	79µM*
CCNc1cc(N2CCC(CCC(=O)Nc3cccc(OC)c3)CC2)ncn1	7.9µM*	?	?	?	0%	-15%
COc1ccc(-c2cn3cc(C(=O)NC4CC4)nc3s2)cc1	28%[87.6 µM]	?	.	.	-9%[87.6 µM]	?
O=C1Nc2ccc(-c3cccc(C(F)(F)F)c3)cc2C(=O)N2CCN(C(=O)c3ccco3)C[C@@H]12	-30%	40µM*	i	-19%	-27%	?
COc1ccc(-c2noc(-c3nc(C(C)C)no3)n2)cc1	74%	?	11µM*	-20%	-1%	-5%
COc1cncc(Nc2cnc3ccc(-c4ccc(F)cc4)nn23)c1	45%[87.6 µM]	100µM*	i	-24%[70.6 µM]	-3%[87.6 µM]	79µM*
O=C(NCc1ccc2c(c1)OCO2)c1cc(-c2cc(Cl)cc(Cl)c2)c2cccn2n1	-10%	?	.	.	-5%	-10%
CC1(c2cccnc2)N(CC2CC2)C(=O)OC12CCN(C(=O)c1ccc(Oc3ccccc3)cc1)CC2 (stereo unspecified)	-6%	?	i	-13%	6%	?
O=C(CCCc1ccccc1)N1CCC2(CC1)CC(Cc1nc(C3CC3)no1)CCO2 (stereo unspecified)	-6%	?	.	.	3%	?

Screens deposited in PubChem BioAssay by National Center for Advancing Translational Sciences (NCATS).
